# Rows were chosen to be rich in hits. Some 8.3% of all compounds tested hit in one or more screens of this group.
# BCR signal inh: blocks chronic active B-cell receptor signaling. Potency, µM (highest dose often 46.1 µM), for inactives: top-dose activity change, negative = inhibition, most hits filed as inhibitors. ABC-DLBCL IkBa-CBG/CBR reporter, luminescence ratio, 4 h. 0.05% of 340,000 active; active means well fitted inhibition curve with a large enough effect in the signal ratio, with a control signal flat, not every such curve was filed as active; inconclusive means small, poorly fitted or top-dose-only effect, or effect the other way, or a change in a side signal; the % refers to the signal ratio;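 further: potency means the concentration at half of the fitted maximal effect; plate controls were basal doxycycline-induced cells for no effect and cells given 10 µM MG132 for full effect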
#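 Compounds up to 46 uM were incubated four hours with TMD8 cells whose green CBG68 luciferase is fused to IkappaBalpha; red CBR luminescence normalised the signal, and concentration-effect curves were fitted to fusion, red and ratio data.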
# VP16 counter: inhibits Gal4-VP16 luciferase reporter, ROR gamma counter-screen; Drosophila S2 Gal4-VP16 UAS-luciferase, luminescence, 20 h; Potency, µM (titrated, usually from 53.6 µM), for inactives: at the highest dose activity, negative = inhibition, actives largely listed as inhibitors; 3.5% of 310,000 active; AID 2546;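 further: Gal4-VP16 expression switched on by copper sulfate through the metallothionein promoter; potency means the concentration at half of the fitted maximal effect; on the % scale 0 is the no-effect control and ±100 the full control effect; nearly all actives have a fitted effect of over 50% in size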
# Giardia kill: kills Giardia lamblia. Giardia lamblia trophozoite viability. activity change, % at 7.66 µM, hits read low. 0.15% of 340,000 active; in the data active means activity change below about -80%; inconclusive means between about -30% and that limit;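 further: parasites exposed to compound for two days anaerobically before the ATP read; on the % scale 0 is the no-effect control and ±100 the full control effect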
#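 Compounds were tested on trophozoites seeded at 100 cells/well and held 48 hrs at 37 deg C anaerobically. An ATP-based luminescent kit measured the remaining live cells.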
# SW480 rerep: DNA re-replication induction in SW480 cells. Potency, µM (doses to about 46.1 µM), without a hit: at the top dose re-replication activation, hits mostly activators. SW480 DNA re-replication, Hoechst DNA content imaging, 48 h. 1.8% of 340,000 active. AID 624297; further: potency means the concentration at half of the fitted maximal effect; % of control where 0% means no effect; nearly all actives have a fitted effect of over 55% in size
#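 Hoechst fluorescence of nuclei (405 nm excitation, 500-530 nm emission) measured by plate-scanning imager after 48 hr compound exposure at 37 C; re-replication scored as increased number of nuclei with elevated intensity.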
# MCF10A rerep: DNA re-replication induction in MCF 10a cells. 2.9% of 350,000 active. MCF 10A DNA re-replication, Hoechst nuclear intensity, 48 h. Potency, µM (highest dose often 46.1 µM), without a hit: top-dose activity, positive = re-replication, actives largely listed as activators; further: potency means the concentration at half of the fitted maximal effect; % of control where 0% means no effect; nearly all actives have a fitted effect of over 50% in size
# RORg inh: inhibitors of mouse ROR gamma transcriptional activity; Drosophila S2 Gal4-RORgamma UAS-luciferase reporter, 20 h; 5.4% of 310,000 active; AID 2551; Potency, µM (series often up to 53.6 µM), without a hit: at the top dose activity change, negative = inhibition, most hits filed as inhibitors; P51450; further: potency means the concentration at half of the fitted maximal effect; on the % scale 0 is the no-effect control and ±100 the full control effect; nearly all actives have a fitted effect of over 60% in size
# Target sequence (P51450 whole entry, looked up, the tested form may be a part): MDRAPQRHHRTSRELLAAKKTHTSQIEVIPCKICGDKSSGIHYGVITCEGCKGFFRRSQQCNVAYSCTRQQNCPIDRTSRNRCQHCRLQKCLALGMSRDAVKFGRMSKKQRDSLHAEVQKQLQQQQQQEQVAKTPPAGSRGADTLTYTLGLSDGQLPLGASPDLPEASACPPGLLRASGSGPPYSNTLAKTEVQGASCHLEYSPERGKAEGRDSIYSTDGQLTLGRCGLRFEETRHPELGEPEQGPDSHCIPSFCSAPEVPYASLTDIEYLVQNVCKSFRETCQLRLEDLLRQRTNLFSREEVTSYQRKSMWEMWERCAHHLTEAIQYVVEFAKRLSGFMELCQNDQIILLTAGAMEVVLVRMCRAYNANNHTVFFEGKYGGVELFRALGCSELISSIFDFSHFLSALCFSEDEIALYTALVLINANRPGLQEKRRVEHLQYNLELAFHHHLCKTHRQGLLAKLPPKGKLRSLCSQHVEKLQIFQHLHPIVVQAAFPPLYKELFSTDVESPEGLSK
#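 Using a luciferase readout, inhibitors were identified by reduced reporter activity in Drosophila cells coexpressing a copper-inducible Gal4–ROR gamma fusion and UAS-driven Photinus luciferase, incubated 20 hr after 700 uM copper sulfate.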
# * = called active by the depositor; ? = inconclusive; . = not tested or not shown; ! = not active in a repeat; [ ] = remark or other dose. Unless noted, the call rests on the fitted dose curve; in most records, active means well fitted curve in the direction sought with a large enough effect; inconclusive means small, poorly fitted or top-dose-only effect, or another doubt; inactive means no such curve, though single readings can be large; an effect the other way counts as inactive or inconclusive.
SMILES,BCR signal inh,VP16 counter,Giardia kill,SW480 rerep,MCF10A rerep,RORg inh
COc1cc(/C=N/n2cnnc2)ccc1OCCSc1ccc(C)cc1,7%,-26%,-8,-8%,?,25%
O=C1CC(Sc2cccs2)C(=O)N1c1ccccc1 (stereo not drawn),-3%,7.9µM*,16,1%,10%,4.5µM*
CC(C)c1ccc(C(=O)NNC(=O)C2CC=CCC2C(=O)O)cc1 (stereo not drawn),0%,-1%,-22,?,0%,-8%
CCNC(=S)N/N=C/c1ccc(-c2ccccc2)o1,?,1.4µM*,10,15%,?,0.32µM*
CC1=CCC2C(=O)N(c3nc4ccccc4n3C)C(=O)C2C1 (stereo not drawn),.,?,-13,-1%,0%,3.5µM*
Cc1ccc(C2C(/C=C3/SC(=S)NC3=O)=C(c3cccs3)Oc3ccccc32)cc1 (stereo not drawn),29%,-2%,-8,0%,1%,-29%
NC(=O)OCC(O)COc1ccc(Cl)cc1 (stereo not drawn),2%,.,23,-5%,1%,.
CC(=O)c1cccc(NC(=O)COC(=O)c2ccccc2C)c1,-15%,-7%,0,-1%,0%,16%
CCn1c(NC(=O)C2CCCCC2)nc2ccccc21,-24%,0.89µM*,1,?,12%,0.35µM*
COc1ccc(/C=N\NC(=O)c2ccccc2)cc1COc1ccccc1,?,?,-14,?,?,?
Cc1cnc([N+](=O)[O-])n1CCOC(=O)NC(=O)c1ccccc1,-5%,-6%,?,1%,0%,-4%
CN1CCN(NC(=O)c2cc(S(=O)(=O)Nc3ccc(Cl)cc3)ccc2Cl)CC1,1%,-4%,-5,4%,0%,0%
CC(=O)c1ccc(OC(C)c2nc3ccccc3s2)cc1 (stereo not drawn),?,23%,2,4%,-5%,?
O=C(NCCc1ccccc1)c1cccnc1N1CCCCCC1,-7%,2%,22,3%,26µM*,22%[10 µM]
CC[C@H]1C/C=C\Cc2ccccc2[C@@H](C(=O)C[C@@H](O)CC(C)=O)OC1=O,7%,.,-2,16%,17%,.
Cc1ccsc1CNc1ncnc2ccc(-c3c(C)noc3C)cc12,-16%,?,-21,-1%,5.8µM*,?
Nc1nonc1-n1nnc(C(=O)N/N=C/c2ccc(OCc3ccc(F)cc3)cc2)c1COc1ccccc1,?,?,-20,15µM*,?,7.1µM*
NC(=S)N/N=C/c1ccc(-c2ccccc2)o1,?,5µM*,10,22%,0.73µM*,1.4µM*
Cc1ccc2oc(C(=O)N3CCC(O)(c4cccc(C(F)(F)F)c4)CC3)c(C)c2c1,-6%,-7%,-2,19%,?,?
CNc1ccc(Cl)cc1C(N)=O,5%,-6%,-2,5%,3%,21%
Cc1cccc(N2CCc3c2nc2ccc(Br)cc2c3N)c1,?,?,5,-2%,-5%,?
CC(=O)Nc1ccc(NC(=O)COc2ccc(Br)cc2C)cc1,-3%,4%,1,-7%,7%,7%
O=C(O)c1cc(O)c2c(c1)C(=O)c1cc(O)cc(O)c1C2=O,-10%,?,8,-2%,-4%,6.3µM*!
O=C(CSc1nnnn1-c1cccc(F)c1)NC1CC1,-1%,.,1,24%,5%,.
C[C@@H]1CN([C@H](C)CO)C(=O)Cc2cc(NS(=O)(=O)c3cn(C)cn3)ccc2O[C@H]1CN(C)S(=O)(=O)c1ccc(Cl)cc1,-4%,.,4,?,1%,.
SMILES,BCR signal inh,VP16 counter,Giardia kill,SW480 rerep,MCF10A rerep,RORg inh
CCCCCc1cc(O)c2c(C)cc(=O)oc2c1,?,11µM*,-8,-2%,?,3.2µM*
Clc1ccccc1-c1nc2ccccc2[nH]1,?,-26%,-16,0%,4%,-27%
CC(C)N(CC(=O)Nc1ccc(Cl)cc1C(F)(F)F)C(=O)CCl,?,-14%,45,?,?,?
CCn1c(CCl)nc2cc(S(=O)(=O)N3CCOCC3)ccc21,-3%,.,10,15µM*,?,.
C#CCOCCOCCOCCNc1nc(N2CCN(C(=O)CCCCCCCCCCNC(=O)Cn3cc(CCCCCN)nn3)CC2)nc(N2CCN(C(=O)CCCCCCCCCCNC(=O)Cn3cc(C[C@@H](C)O)nn3)CC2)n1,?,.,12,1%,23µM*,.
Cc1cc(NC(=O)CCCS(=O)(=O)c2nc(-c3cccs3)cc(C(F)(F)F)n2)no1,?,0.89µM*,4,?,4.1µM*,5.6µM*
CCCn1nnnc1NCc1cc(Br)ccc1OC,1%,?,-11,0%,-1%,5%
Cc1cccc(C(=O)O[C@H]2[C@H](Cc3ccccc3)NS(=O)(=O)[C@H]3CC4C=C[C@]23O4)c1,-2%,.,22,-17%,?,.
Cc1ccc2oc(C(=O)N(C)Cc3ccc(C)o3)c(C)c2c1,-10%,3%,-14,?,23µM*,11%
CO[C@H]1C[C@@H]2C[C@H](O)C[C@@H](CC(=O)O[C@@H](/C=C\CC(C)C)C[C@@H]3CC[C@H](C)[C@@H](C1)O3)O2,.,12%[10 µM],.,.,.,13%[10 µM]
CCc1cccc(C)c1NC(=S)NCc1ccc2c(c1)cc(C)n2C,1%,7.9µM*,15,15µM*,15µM*,5.6µM*
Cc1[nH]c2ccccc2c1C(=O)CCl,?,11µM*,-23,13µM*,10µM*,13µM*
COc1ccc(C2/C=C\CN(C(=O)C3CCCCC3)C(Cc3ccccc3)C(=O)N2Cc2ccc(F)cc2)cc1 (stereo not drawn),.,-11%,-5,.,.,13%
COc1ccccc1C(=O)Nc1sc(C(=O)N2CCCC2)c(C)c1C#N,?,7.9µM*,-11,-19%,-10%,4µM*
CCc1cc(-c2n[nH]c(=S)n2-c2ccccc2C)cs1,?,5.6µM*,8,?,-3%,4µM*
O=[N+]([O-])c1ccc(O)c(C2=NNC(c3ccccc3F)C2)c1 (stereo not drawn),?,?,-25,-6%,3.7µM*,6.3µM*
O=C(N/N=C/c1ccccn1)c1cc(C2CC2)nc2ccccc12,?,13µM*,-3,?,9%,10µM*
Cc1onc(-c2ccccc2)c1C(=O)OCC(=O)Nc1cccc(Cl)c1,0%,.,-12,-38%,?,.

# Compound activity deposited in PubChem by National Center for Advancing Translational Sciences (NCATS).
